Results reported in PubChem BioAssay (NCI).
Compounds without any hit were thinned out: in the full panel of roughly 83,000, 20% have a hit.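 Treatment: one concentration, 48 hours, 96-well format. Scoring: percent growth, with anything below 10 considered active.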 Activity calls are given as the source filed them.

The compounds below were run on HL-60(TB) leukemia (assay: NCI-60 one-dose screen, 48 h (100 = growth as untreated, 0 = no growth, -100 = all killed)). Conditions: 10 µM unless noted.

Row | SMILES | growth
1 | CC(C)C(/C=C/c1[nH]ncc1-c1cc(Cl)ccc1O)N1CCOCC1 (stereo not given) | 93.5% (inactive)
2 | CCCSc1nc(Nc2ccc(/C(C)=N\NC(N)=S)cc2)c(C#N)c(-c2ccc(OC)cc2)n1 | 74% (inactive)
3 | CCN(CC)c1ccc(/C=N/NC(=O)c2ccc(S(N)(=O)=O)cc2)c(O)c1 | 1.26% (active)
4 | COc1ccc(Cn2cc(C#N)c(N)c2C(C)=O)cc1 | 103% (inactive)
5 | NS(=O)(=O)c1ccc(Nc2nc(Nc3ccccc3)nc3nnc(SCC(=O)NC4CCCCC4)n23)cc1 | 106% (inactive)
6 | COc1cc2c(cc1OC)C(Sc1ccc(C)cc1)c1c(nc(N)c(C#N)c1N)O2 (stereo not given) | -19% (active)
7 | O=C1C(N2CCN(c3ccccc3)CC2)=C(Cl)C(=O)c2ncccc21 | 4.34% (active)
8 | CCNC(=O)Oc1ccc(/C(=C(/C)c2ccc(Cl)cc2)c2ccc(OCCN3CCCC3)cc2)cc1 | 56.2% (inactive)
9 | CC(=O)c1ccc(Nc2nc(SCC(C)C)nc(-c3ccc(F)cc3)c2C#N)cc1 | 103% (inactive)
10 | NC1[C@H]2CN(c3cnc(C(=O)Nc4cc(F)cc5cccnc45)cn3)C[C@@H]12 (stereo not given in full) | 11.5% (inactive)
11 | Cc1nc2cnc(N)c(C#Cc3cncc(C(=O)Nc4ccc(Cl)c(C(F)(F)F)c4)c3)c2nc1C | 15.8% (inactive)
12 | CC(=O)N1N=C(c2cc3ccccc3oc2=O)CC1c1cn(-c2ccccc2)nc1-c1ccc(C)cc1 (stereo not given) | 107% (inactive)
13 | COc1ccc(Cn2cc3c(c2-c2cc(OC)c(OC)c(OC)c2)CCc2c(CN4CCOCC4)noc2-3)cc1 | 1.3% (active)
14 | N#C/C(=C\c1ccc(-c2ccc(F)cc2)o1)C(=O)Nc1ncc(Cc2ccc(Cl)cc2Cl)s1 | 22.5% (inactive)
15 | N#Cc1c(-c2ccc(Cl)cc2)nc(SCc2ccc([N+](=O)[O-])cc2)nc1N1CCNCC1 | -53.3% (active)
16 | O=C(CCCCCCN1CC(=O)N2[C@@H](c3ccc(Cl)c(F)c3)c3[nH]c4ccccc4c3C[C@H]2C1=O)NO | 85.1% (inactive)
17 | C#CCOc1ccc(/C=N/Nc2nc(-c3ccc(OC)cc3)cs2)cc1 | 60% (inactive)
18 | O=C1[C@H]2Cc3c([nH]c4ccccc34)[C@@H](c3ccc(Cl)cc3)N2C(=O)CN1C1CCN(Cc2c(Cl)cccc2Cl)CC1 | 108% (inactive)
19 | N#Cc1cccc(-c2cc(-c3ccc4c(c3)OCCO4)[nH]n2)c1 | 6.12% (active)
20 | CCNC(=NCCCN(C)C)N/C(N)=N/c1nc2ccccc2s1 | 90.9% (inactive)

Row | SMILES | growth
21 | C#C[C@]1(O)CC[C@H]2[C@@H]3CC=C4c5sc(Nc6nc(C)cc(OC)n6)nc5CC[C@]4(C)[C@H]3CC[C@@]21C | 12.1% (inactive)
22 | Clc1ccc(-c2nc3ccc(/C(=N\N=C\c4ccccc4)c4ccccc4)cc3[nH]2)cc1 | 73.3% (inactive)
23 | COc1cccc2c1C=CC1(O2)Oc2cccc(OC)c2C=C1C (stereo not given) | 0.839% (active)
24 | O=C(CCCCCCNC(=O)C(O)(O)C(F)(F)F)Nc1ncc(-c2ccc(Br)cc2)s1 | 6.28% (active)
25 | O=C(NNc1nc2cc(F)ccc2n2c(CO)ccc12)c1cnccn1 | -27.4% (active)
26 | NC(=O)c1c(NC(=O)c2ccc(F)cc2F)sc2c1CCC(=O)C2 | 34.1% (inactive)
27 | COc1ccc(NC(=O)c2sc3nc(-c4cnccn4)cc(-c4cccs4)c3c2N)cc1 | 56.2% (inactive)
28 | CN(C)c1ccc(/C=c2\sc3nc4ccccc4n3c2=O)cc1 | 94.7% (inactive)
29 | COc1ccc(-c2nc3ccc(-c4nnc(SCC(=O)Nc5ccc(C(C)=O)cc5)o4)cc3[nH]2)cc1 | 83.4% (inactive)
30 | CC(=O)Nc1cc(F)cc(-c2ccc3[nH]cc(-c4ccccc4)c3n2)c1 | 7.81% (active)
31 | O=C(Nc1ccc(F)cc1)c1cc(-c2ccc(F)cc2F)ccc1O | 0.532% (active)
32 | C#C[C@]1(O)CC[C@H]2[C@@H]3CC=C4c5sc(-c6ccc(F)cn6)nc5CC[C@]4(C)[C@H]3CC[C@@]21C | 8.65% (active)
33 | C#C[C@]1(O)CC[C@H]2[C@@H]3CC=C4c5sc(Nc6ncccc6C)nc5CC[C@]4(C)[C@H]3CC[C@@]21C | -29.6% (active)
34 | COc1cc(-c2nn(C(C)(C)C)cc2-c2ccnc(NCCCNS(=O)(=O)c3ccc(F)cc3)n2)ccc1Cl | 101% (inactive)
35 | N#Cc1c(-c2ccc(Cl)cc2)nc(SCc2ccc(F)cc2)nc1N1CCNCC1 | -34.8% (active)
36 | N/C(=N\OC(=O)CSc1nc2ccccc2s1)c1ccc2ccccc2c1 | 105% (inactive)
37 | CN1C(=O)N(c2ccccc2)C2N=C(N/N=C/c3ccccc3)SC21 (stereo not given) | -6.56% (active)
38 | O=C(NCCCNc1cc(-c2cn(-c3ccccc3)nc2-c2cccc(O)c2)ccn1)Nc1cc(C(F)(F)F)cc(C(F)(F)F)c1 | 71.9% (inactive)
39 | N#Cc1c(-c2ccc(Cl)cc2)nc2c(-c3ccccc3)c(Nc3ccccc3)nn2c1N | 91.3% (inactive)
40 | O=c1c2cc(-c3ccc(F)cc3F)ccc2n(Nc2ccccc2)c(=O)n1-c1cccc(C(F)(F)F)c1 | -45.5% (active)
